We go through one sequence from paper PMC7862700, “An all-to-all approach to the identification of sequence-specific readers for epigenetic DNA modifications on cytosine”.

Common to all, as to assay: DAPPL (digital affinity profiling via proximity ligation, sequencing); 10 mM Tris-HCl pH 7.5, 50 mM NaCl, 1 mM DTT, 4% glycerol, room temperature, 30 min; GST-TFs on glutathione beads, 16-mer random dsDNA library, 0.1% formaldehyde crosslink after washing; high values mean tight binding
Test [1] deals with T1, FEV (Homo sapiens, UniProt Q99581 1-238).
T1 sequence: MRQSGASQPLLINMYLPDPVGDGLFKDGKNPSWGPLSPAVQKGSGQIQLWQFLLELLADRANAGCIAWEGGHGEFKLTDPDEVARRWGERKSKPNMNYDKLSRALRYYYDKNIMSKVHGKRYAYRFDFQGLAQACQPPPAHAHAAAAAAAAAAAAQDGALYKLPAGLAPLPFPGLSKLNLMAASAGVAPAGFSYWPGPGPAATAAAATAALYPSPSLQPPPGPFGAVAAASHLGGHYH
To be noted: protein: recombinant; tags: N-terminal GST; dsDNA, one strand shown. In outline: (§1)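 Binding signal is given per hexamer as its read frequency for a factor divided by its frequency in the tag-only sample. GST-fused human transcription factors were expressed in yeast, captured on glutathione beads, barcoded with DNA and pooled with that sample, then incubated with 200 nmole of a 16-mer random double-stranded DNA library in Tris/NaCl/DTT/glycerol buffer for 30 min at room temperature. The pools were then washed, crosslinked, proximity-ligated, amplified by PCR and sequenced on an Illumina NextSeq500.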

The target of test [2] is ETV5 (Homo sapiens, UniProt P41161 1-510). To be noted: protein: recombinant; tags: N-terminal GST; dsDNA, one strand shown. In outline: as §1
The target of test [3] is HSF1 (Homo sapiens, UniProt Q00613 1-529). The following applies: protein: recombinant; tags: N-terminal GST; chain copies: 3; dsDNA, one strand shown. In outline:
as §1

The target in test [4] is T2, SPIC (Homo sapiens, UniProt Q8N5J4 1-248).
T2 sequence: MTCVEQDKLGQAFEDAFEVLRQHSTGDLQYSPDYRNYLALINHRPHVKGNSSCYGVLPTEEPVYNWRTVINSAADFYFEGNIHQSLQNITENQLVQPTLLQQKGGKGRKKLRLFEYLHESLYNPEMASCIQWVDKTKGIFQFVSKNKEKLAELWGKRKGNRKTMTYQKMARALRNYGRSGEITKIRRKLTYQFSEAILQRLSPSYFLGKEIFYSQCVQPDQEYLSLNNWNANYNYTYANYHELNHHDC
The following applies: protein: recombinant; tags: N-terminal GST; dsDNA, one strand shown. The method, boiled down: as §1

Test [5] concerns the target ELF4 (Homo sapiens, UniProt Q99607 1-663). The following applies: protein: recombinant; tags: N-terminal GST; dsDNA, one strand shown. The method, boiled down:
as §1

In test [6] the target is T3, ELK4 (Homo sapiens, UniProt P28324-2 1-405).
T3 sequence: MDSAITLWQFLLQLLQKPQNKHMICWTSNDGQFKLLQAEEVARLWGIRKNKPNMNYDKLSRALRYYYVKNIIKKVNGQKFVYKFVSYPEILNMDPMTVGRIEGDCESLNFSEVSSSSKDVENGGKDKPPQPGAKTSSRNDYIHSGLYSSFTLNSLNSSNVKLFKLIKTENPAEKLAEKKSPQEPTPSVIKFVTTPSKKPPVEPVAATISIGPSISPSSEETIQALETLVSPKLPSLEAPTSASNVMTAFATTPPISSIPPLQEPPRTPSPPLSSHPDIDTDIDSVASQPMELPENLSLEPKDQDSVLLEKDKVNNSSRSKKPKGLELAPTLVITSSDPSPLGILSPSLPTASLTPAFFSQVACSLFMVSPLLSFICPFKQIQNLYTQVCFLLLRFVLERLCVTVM
The following applies: protein: recombinant; tags: N-terminal GST; dsDNA, one strand shown. In outline:
as §1

Test [7] has as its target T4, ETV2 (Homo sapiens, UniProt O00321 1-342).
T4 sequence: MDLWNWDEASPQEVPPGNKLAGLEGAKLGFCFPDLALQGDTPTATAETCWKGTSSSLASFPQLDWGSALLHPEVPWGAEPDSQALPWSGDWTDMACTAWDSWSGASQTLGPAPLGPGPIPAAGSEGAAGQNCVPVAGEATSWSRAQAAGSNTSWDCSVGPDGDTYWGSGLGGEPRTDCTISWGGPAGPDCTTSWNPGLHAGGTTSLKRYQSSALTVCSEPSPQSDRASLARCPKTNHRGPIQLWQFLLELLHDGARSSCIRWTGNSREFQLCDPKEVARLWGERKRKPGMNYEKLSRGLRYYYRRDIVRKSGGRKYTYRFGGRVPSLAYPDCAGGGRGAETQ
To be noted: protein: recombinant; tags: N-terminal GST; dsDNA, one strand shown. In outline: as §1

Test [8] deals with T5, ELF3 (Homo sapiens, UniProt P78545 1-371).
T5 sequence: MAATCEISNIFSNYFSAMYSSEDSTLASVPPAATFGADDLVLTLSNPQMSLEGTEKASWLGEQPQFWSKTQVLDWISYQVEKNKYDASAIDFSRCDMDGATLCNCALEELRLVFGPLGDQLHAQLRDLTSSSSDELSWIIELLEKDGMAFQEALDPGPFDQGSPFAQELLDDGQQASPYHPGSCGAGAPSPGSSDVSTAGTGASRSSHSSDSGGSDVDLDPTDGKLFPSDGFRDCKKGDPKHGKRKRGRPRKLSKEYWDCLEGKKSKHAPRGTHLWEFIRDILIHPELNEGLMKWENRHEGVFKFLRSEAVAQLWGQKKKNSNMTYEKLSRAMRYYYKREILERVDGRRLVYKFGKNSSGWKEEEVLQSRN
The following applies: protein: recombinant; tags: N-terminal GST; dsDNA, one strand shown. The method, boiled down:
as §1

Test [9] deals with CRX (Homo sapiens, UniProt O43186 1-299). The following applies: protein: recombinant; tags: N-terminal GST; dsDNA, one strand shown. The method, boiled down:
as §1

Test [10] concerns the target ETV1 (Homo sapiens, UniProt P50549 1-477). The following applies: protein: recombinant; tags: N-terminal GST; dsDNA, one strand shown. The method, boiled down:
as §1

For test [11], the target named is T6, ERF (Homo sapiens, UniProt P50548 1-548).
T6 sequence: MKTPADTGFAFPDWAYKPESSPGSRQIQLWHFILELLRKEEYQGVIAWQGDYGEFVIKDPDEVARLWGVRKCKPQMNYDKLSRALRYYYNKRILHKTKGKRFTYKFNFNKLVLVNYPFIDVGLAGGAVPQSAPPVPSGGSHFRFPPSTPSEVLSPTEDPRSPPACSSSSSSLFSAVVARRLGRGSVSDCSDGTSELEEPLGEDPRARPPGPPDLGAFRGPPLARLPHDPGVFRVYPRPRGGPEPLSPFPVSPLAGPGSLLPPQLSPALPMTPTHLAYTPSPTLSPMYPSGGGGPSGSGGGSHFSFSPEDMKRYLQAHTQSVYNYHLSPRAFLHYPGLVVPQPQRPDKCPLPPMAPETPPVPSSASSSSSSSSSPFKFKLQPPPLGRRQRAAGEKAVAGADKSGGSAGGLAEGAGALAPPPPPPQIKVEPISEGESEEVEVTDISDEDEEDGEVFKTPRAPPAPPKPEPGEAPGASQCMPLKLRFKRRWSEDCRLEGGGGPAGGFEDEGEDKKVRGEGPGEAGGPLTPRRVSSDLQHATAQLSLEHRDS
To be noted: protein: recombinant; tags: N-terminal GST; dsDNA, one strand shown. The method, boiled down:
as §1

Test [12] has as its target T7, ETV3L (Homo sapiens, UniProt Q6ZN32 1-361).
T7 sequence: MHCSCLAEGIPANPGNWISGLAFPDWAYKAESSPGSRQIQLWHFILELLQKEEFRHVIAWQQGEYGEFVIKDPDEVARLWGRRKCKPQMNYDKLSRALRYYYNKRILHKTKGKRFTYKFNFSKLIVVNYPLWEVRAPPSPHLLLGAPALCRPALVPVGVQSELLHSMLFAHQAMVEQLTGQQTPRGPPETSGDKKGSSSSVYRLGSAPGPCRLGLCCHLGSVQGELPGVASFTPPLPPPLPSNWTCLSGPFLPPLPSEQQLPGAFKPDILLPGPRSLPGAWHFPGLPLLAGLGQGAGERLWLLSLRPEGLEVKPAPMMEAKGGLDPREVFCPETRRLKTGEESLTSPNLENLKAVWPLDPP
To be noted: protein: recombinant; tags: N-terminal GST; dsDNA, one strand shown. In outline:
as §1

Test [13] has as its target T8, ETS2 (Homo sapiens, UniProt P15036 1-469).
T8 sequence: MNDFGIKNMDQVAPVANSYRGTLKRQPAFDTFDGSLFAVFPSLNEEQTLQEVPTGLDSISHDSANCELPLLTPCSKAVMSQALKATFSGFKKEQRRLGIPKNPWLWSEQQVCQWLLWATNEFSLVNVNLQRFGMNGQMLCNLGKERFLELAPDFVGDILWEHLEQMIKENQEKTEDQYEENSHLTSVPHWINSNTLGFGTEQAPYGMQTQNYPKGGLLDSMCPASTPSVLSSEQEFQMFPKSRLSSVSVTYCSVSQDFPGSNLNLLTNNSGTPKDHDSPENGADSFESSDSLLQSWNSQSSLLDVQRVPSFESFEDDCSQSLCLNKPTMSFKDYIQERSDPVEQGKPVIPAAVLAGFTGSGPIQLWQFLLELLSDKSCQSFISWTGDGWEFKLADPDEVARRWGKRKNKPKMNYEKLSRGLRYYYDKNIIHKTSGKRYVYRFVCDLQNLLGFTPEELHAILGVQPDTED
To be noted: protein: recombinant; tags: N-terminal GST; dsDNA, one strand shown. The method, boiled down:
as §1

For test [14], the target named is T9, SPDEF (Homo sapiens, UniProt O95238 1-335).
T9 sequence: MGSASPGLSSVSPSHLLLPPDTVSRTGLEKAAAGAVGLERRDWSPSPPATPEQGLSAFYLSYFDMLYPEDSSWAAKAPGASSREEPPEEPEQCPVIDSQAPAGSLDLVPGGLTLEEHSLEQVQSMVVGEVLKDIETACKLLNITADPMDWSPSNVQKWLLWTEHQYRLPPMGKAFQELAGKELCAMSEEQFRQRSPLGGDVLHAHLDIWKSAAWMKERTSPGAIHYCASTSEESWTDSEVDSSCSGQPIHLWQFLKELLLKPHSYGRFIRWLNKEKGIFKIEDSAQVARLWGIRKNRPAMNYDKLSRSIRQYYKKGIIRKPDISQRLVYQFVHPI
To be noted: protein: recombinant; tags: N-terminal GST; dsDNA, one strand shown. The method, boiled down: as §1

The target in test [15] is T10, ETV7 (Homo sapiens, UniProt Q9Y603 1-341).
T10 sequence: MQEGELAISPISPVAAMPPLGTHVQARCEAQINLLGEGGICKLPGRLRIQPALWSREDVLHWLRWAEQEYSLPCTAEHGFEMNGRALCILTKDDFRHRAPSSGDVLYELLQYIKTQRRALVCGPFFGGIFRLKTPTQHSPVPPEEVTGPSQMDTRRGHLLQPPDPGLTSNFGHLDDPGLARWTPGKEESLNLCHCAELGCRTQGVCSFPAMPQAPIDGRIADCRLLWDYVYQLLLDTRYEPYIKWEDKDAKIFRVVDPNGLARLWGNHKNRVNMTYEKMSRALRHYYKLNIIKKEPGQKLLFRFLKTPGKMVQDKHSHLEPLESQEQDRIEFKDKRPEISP
To be noted: protein: recombinant; tags: N-terminal GST; dsDNA, one strand shown. The method, boiled down:
as §1

In test [16] the target is T11, ELF5 (Homo sapiens, UniProt Q9UKW6-2 1-255).
T11 sequence: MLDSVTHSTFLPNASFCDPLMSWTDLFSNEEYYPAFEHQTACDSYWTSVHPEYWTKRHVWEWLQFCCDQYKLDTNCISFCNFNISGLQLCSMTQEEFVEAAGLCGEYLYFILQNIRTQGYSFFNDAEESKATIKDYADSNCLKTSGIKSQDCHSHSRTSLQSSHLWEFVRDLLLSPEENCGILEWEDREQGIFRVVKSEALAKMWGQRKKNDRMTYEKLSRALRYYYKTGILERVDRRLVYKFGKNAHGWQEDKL
The following applies: protein: recombinant; tags: N-terminal GST; dsDNA, one strand shown. In outline: as §1

The target in test [17] is T12, ETV3 (Homo sapiens, UniProt P41162-2 1-143).
T12 sequence: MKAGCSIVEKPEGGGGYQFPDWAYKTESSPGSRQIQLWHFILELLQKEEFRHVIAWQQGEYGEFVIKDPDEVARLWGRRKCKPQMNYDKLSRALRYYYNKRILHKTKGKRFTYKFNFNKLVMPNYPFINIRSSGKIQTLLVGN
The following applies: protein: recombinant; tags: N-terminal GST; dsDNA, one strand shown. The method, boiled down: as §1

In test [18] the target is ETV6 (Homo sapiens, UniProt P41212 1-452). To be noted: protein: recombinant; tags: N-terminal GST; dsDNA, one strand shown. In outline: as §1
Chain of ETV6 (P41212 whole entry): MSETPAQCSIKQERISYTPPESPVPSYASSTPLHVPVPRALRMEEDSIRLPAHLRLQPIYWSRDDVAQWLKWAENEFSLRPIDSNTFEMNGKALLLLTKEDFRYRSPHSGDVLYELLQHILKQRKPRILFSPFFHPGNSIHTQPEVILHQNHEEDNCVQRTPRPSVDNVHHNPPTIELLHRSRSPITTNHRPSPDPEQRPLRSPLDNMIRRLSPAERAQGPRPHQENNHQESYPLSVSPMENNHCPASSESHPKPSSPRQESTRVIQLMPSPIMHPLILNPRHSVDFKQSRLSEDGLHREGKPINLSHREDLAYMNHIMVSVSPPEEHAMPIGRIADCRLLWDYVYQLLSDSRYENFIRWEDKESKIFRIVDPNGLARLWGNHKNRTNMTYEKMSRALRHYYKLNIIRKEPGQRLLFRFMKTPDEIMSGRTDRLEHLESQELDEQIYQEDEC

Chain of ELF4 (Q99607 whole entry): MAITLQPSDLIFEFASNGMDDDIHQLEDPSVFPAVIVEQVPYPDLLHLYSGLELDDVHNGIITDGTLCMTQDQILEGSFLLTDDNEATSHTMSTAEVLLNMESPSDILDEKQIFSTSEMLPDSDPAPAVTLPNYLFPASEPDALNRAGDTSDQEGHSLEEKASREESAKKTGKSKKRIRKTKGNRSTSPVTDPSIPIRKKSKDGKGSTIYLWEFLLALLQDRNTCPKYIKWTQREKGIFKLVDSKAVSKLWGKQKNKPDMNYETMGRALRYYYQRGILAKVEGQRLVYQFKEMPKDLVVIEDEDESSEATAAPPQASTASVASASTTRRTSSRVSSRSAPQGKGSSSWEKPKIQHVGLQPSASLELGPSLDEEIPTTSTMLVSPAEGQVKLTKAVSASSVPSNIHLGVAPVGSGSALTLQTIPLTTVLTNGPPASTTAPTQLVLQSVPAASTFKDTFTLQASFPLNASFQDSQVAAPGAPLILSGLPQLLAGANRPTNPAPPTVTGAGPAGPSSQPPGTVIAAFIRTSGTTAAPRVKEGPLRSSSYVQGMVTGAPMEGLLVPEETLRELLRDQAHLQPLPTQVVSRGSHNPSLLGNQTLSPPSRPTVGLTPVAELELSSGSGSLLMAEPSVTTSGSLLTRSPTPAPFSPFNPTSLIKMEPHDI
Chain of ETV1 (P50549 whole entry): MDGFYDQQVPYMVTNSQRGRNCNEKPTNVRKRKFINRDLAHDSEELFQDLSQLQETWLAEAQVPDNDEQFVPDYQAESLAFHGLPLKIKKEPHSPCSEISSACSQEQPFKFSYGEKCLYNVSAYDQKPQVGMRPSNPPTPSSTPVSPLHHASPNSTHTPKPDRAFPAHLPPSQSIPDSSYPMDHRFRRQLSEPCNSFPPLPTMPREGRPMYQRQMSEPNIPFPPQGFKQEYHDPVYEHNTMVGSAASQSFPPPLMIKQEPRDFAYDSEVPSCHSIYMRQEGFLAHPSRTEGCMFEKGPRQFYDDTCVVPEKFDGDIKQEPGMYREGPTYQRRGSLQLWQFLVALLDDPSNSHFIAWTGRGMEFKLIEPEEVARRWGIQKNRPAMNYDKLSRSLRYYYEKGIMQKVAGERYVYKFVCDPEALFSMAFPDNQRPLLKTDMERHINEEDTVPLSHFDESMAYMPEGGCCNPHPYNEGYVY
Chain of ETV5 (P41161 whole entry): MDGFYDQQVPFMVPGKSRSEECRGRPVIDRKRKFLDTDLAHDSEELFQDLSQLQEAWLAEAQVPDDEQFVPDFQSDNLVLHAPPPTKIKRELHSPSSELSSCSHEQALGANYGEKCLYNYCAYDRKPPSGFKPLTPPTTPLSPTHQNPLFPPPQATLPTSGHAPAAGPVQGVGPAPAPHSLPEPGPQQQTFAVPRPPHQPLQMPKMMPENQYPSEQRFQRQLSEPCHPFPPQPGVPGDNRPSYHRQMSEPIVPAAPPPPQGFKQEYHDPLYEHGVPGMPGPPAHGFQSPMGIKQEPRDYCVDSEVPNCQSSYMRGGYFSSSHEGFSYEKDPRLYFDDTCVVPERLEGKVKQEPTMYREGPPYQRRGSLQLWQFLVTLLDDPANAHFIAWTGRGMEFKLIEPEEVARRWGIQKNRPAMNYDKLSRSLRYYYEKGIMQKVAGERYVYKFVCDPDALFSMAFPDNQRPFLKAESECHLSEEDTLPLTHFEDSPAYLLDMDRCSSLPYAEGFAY
Chain of HSF1 (Q00613 whole entry): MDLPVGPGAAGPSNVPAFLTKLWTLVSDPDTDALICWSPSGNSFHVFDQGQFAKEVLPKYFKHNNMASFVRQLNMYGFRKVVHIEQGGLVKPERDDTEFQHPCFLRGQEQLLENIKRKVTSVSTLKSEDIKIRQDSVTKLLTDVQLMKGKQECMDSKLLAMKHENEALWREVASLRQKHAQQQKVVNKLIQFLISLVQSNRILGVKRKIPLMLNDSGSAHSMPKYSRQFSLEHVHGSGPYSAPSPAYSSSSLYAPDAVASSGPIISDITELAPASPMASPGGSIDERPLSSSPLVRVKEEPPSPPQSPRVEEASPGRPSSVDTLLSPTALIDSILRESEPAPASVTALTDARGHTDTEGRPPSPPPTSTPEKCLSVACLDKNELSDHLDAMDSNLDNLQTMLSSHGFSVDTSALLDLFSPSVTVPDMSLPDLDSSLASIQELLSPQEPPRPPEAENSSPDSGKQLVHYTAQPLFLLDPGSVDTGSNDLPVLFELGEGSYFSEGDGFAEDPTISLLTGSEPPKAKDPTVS
Chain of CRX (O43186 whole entry): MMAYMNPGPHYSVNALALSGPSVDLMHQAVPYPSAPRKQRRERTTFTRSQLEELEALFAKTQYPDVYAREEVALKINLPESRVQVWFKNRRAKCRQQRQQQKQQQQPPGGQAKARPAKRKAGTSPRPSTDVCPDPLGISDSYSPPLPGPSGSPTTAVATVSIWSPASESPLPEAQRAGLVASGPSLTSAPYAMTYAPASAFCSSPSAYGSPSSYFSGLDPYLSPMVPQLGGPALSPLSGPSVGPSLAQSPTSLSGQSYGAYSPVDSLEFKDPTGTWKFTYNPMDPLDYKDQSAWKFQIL

For the sequence CCTACT, the binding signal in test [1] is 1.62 fold enrichment (6-mer frequency, TF over GST control); in test [2], 1.57 fold enrichment (6-mer frequency, TF over GST control); in [3] it was 1.48 fold enrichment (6-mer frequency, TF over GST control); in [4], 1.64 fold enrichment (6-mer frequency, TF over GST control); in [5], 1.7 fold enrichment (6-mer frequency, TF over GST control); in test [6], 1.76 fold enrichment (6-mer frequency, TF over GST control). The binding signal in test [7] is 1.61 fold enrichment (6-mer frequency, TF over GST control); in test [8], 1.41 fold enrichment (6-mer frequency, TF over GST control); in test [9], 1.61 fold enrichment (6-mer frequency, TF over GST control); in [10] it was 1.49 fold enrichment (6-mer frequency, TF over GST control); in [11] it was 1.7 fold enrichment (6-mer frequency, TF over GST control); in [12], 1.53 fold enrichment (6-mer frequency, TF over GST control). Moreover, the binding signal in [13] is 1.7 fold enrichment (6-mer frequency, TF over GST control); in test [14], 1.49 fold enrichment (6-mer frequency, TF over GST control); in test [15] it was 1.35 fold enrichment (6-mer frequency, TF over GST control); in test [16] it was 1.82 fold enrichment (6-mer frequency, TF over GST control); in [17] it was 1.77 fold enrichment (6-mer frequency, TF over GST control); in test [18], 1.73 fold enrichment (6-mer frequency, TF over GST control).
